The nature of test [1]: NCI Yeast Anticancer Drug Screen. Data for the rad50 strain (AID 155).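 Further: 0% = growth of vehicle-only cultures of the same strain.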 As to conditions: S. cerevisiae rad50 strain growth inhibition, active compounds read high. The gist of the method:
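Compounds were tested on a yeast strain with an engineered DNA damage repair alteration; the reported value is growth inhibition normalised to vehicle treatment.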

Test [2] can be described thus: NCI Yeast Anticancer Drug Screen. Data for the mec2-1 strain (AID 157). The following applies: S. cerevisiae mec2-1 strain, active compounds read high. The gist of the method:
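Each compound was tested on mec2-1 yeast, a strain altered in DNA damage repair or cell cycle control. Growth inhibition is reported relative to vehicle.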

Test [3] in a line: NCI Yeast Anticancer Drug Screen. Data for the sgs1 mgt1 strain (AID 161).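 Further: 0% = growth of cultures given vehicle only.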 As to conditions: S. cerevisiae sgs1 mgt1 strain, active compounds read high. The gist of the method: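 Read-out: growth inhibition vs vehicle controls. Cells: mutant yeast strain deficient in DNA damage repair.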
Test [4] in a line: NCI Yeast Anticancer Drug Screen. Data for the cln2 rad14 strain (AID 165).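 Further: 0% = growth equal to vehicle treated cultures.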 The following applies: S. cerevisiae cln2 rad14 strain, active compounds read high. The gist of the method: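 Test compounds were added to cln2 rad14 yeast cultures; inhibition of growth was then determined by comparison with vehicle treatment.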
Test [5] is described as follows: NCI Yeast Anticancer Drug Screen. Data for the bub3 strain (AID 167). As to conditions: S. cerevisiae bub3 mutant strain, active compounds read high. The gist of the method:
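Growth of a checkpoint-deficient yeast mutant is measured after compound exposure. Values represent inhibition relative to vehicle.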

Test [6] in a line: NCI Yeast Anticancer Drug Screen. Data for the mlh1 rad18 strain (AID 175). As to conditions: S. cerevisiae mlh1 rad18 strain growth inhibition, active compounds read high. The gist of the method: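 Inhibition values reflect reduced growth of mutant yeast versus vehicle-treated controls following compound exposure; the mutations affect DNA damage repair.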
The mark [7] stands for this setting: at 5.0 µM (retest, dose inferred, filed as 0.5).
[8] abbreviates: at 50.0 µM (retest, dose inferred, filed as 5.0).

The panel holds about 79,000 compounds, 15% with a hit somewhere; the sample as a whole holds those more often. Values without a mark were called inactive. The source made the active and inactive calls. No stated cut-off is given here; in the data, active means growth inhibition above about 70%; inactive means the rest.

The values below come from PubChem BioAssay (NCI).

On to `COC(=O)C1(C)CCCC2(C)C3CCC4CC3(C=C4CO)CCC12` (stereo not drawn), for which the growth inhibition in test [1] (setting [7]) is 32%; in test [1] (setting [8]), 96% (active); in test [1] (at 50.0 µM) it was 53%; in test [2] (setting [7]), 24%; in test [2] (setting [8]) it was 98% (active); in test [2] (at 50.0 µM) it was 43.1%. Besides, the growth inhibition in test [3] (setting [7]) was 35%; in test [3] (setting [8]), 99% (active); in test [3] (at 50.0 µM) it was 86.5% (active); in test [4] (setting [7]) it was 36%; in test [4] (setting [8]), 91% (active); in test [4] (at 50.0 µM), 73.5% (active). In addition, the growth inhibition is 24% in test [5] (setting [7]); 98% (active) in test [5] (setting [8]); 80.7% (active) in test [5] (at 50.0 µM); 41% in test [6] (setting [7]); 98% (active) in test [6] (setting [8]); 50.4% in test [6] (at 50.0 µM).

In the case of `CCCCc1c2c(nc3c1CC/C(=C\c1ccccc1)C3=O)CCCC2`, the growth inhibition in test [1] (setting [7]) is -23%; in test [1] (setting [8]), 97% (active); in test [1] (at 50.0 µM), 65.8%; in test [2] (setting [7]), -7%; in test [2] (setting [8]) it was 98% (active); in test [2] (at 50.0 µM), 48.5%. In addition, the growth inhibition in test [3] (setting [7]) is -11%; in test [3] (setting [8]) it was 97% (active); in test [3] (at 50.0 µM), 69.6%; in test [4] (setting [7]) it was -1%; in test [4] (setting [8]) it was 97% (active); in test [4] (at 50.0 µM) it was 38%. Further, the growth inhibition in test [5] (setting [7]) is -1%; in test [5] (setting [8]), 98% (active); in test [5] (at 50.0 µM) it was 54%; in test [6] (setting [7]), -19%; in test [6] (setting [8]), 97% (active); in test [6] (at 50.0 µM), 49.7%.

On to `COc1ccc2[nH]c3ccc4cc[n+](CCN5CCC(C6CCN(CC[n+]7ccc8ccc9[nH]c%10ccc(OC)cc%10c9c8c7)CC6)CC5)cc4c3c2c1`, for which the growth inhibition in test [1] (setting [7]) is 69%; in test [1] (setting [8]), 98% (active); in test [1] (at 50.0 µM), 90.4% (active); in test [2] (setting [7]) it was 57%; in test [2] (setting [8]) it was 98% (active); in test [2] (at 50.0 µM), 93.5% (active). Besides, the growth inhibition is 29% in test [3] (setting [7]); 98% (active) in test [3] (setting [8]); 90.1% (active) in test [3] (at 50.0 µM); 34% in test [4] (setting [7]); 96% (active) in test [4] (setting [8]); 91.1% (active) in test [4] (at 50.0 µM). Besides, the growth inhibition in test [5] (setting [7]) was 22%; in test [5] (setting [8]), 96% (active); in test [5] (at 50.0 µM), 91.1% (active); in test [6] (setting [7]), 77% (active); in test [6] (setting [8]), 97% (active); in test [6] (at 50.0 µM), 90.5% (active).

Consider `[O-][n+]1onc2ncccc21`, for which the growth inhibition in test [1] (setting [7]) is 34%; in test [1] (setting [8]) it was 98% (active); in test [1] (at 50.0 µM), 99.1% (active); in test [2] (setting [7]), 38%; in test [2] (setting [8]), 99% (active); in test [2] (at 50.0 µM), 99.5% (active). The growth inhibition was 54% in test [3] (setting [7]); 99% (active) in test [3] (setting [8]); 99.2% (active) in test [3] (at 50.0 µM); 33% in test [4] (setting [7]); 99% (active) in test [4] (setting [8]); 99.2% (active) in test [4] (at 50.0 µM). The growth inhibition is 66% in test [5] (setting [7]); 98% (active) in test [5] (setting [8]); 99.2% (active) in test [5] (at 50.0 µM); 63% in test [6] (setting [7]); 99% (active) in test [6] (setting [8]); 99.3% (active) in test [6] (at 50.0 µM).

Regarding `O=C1C=CC(Nc2cccc([N+](=O)[O-])c2)C1Nc1cccc([N+](=O)[O-])c1` (stereo not drawn), the growth inhibition is -21% in test [1] (setting [7]); -16% in test [1] (setting [8]); 92.3% (active) in test [1] (at 50.0 µM); 16% in test [2] (setting [7]); -9% in test [2] (setting [8]); 89.2% (active) in test [2] (at 50.0 µM). Besides, the growth inhibition in test [3] (setting [7]) was -11%; in test [3] (setting [8]), -11%; in test [3] (at 50.0 µM) it was 91.5% (active); in test [4] (setting [7]), -8%; in test [4] (setting [8]) it was -24%; in test [4] (at 50.0 µM) it was 90.7% (active). The growth inhibition in test [5] (setting [7]) was 19%; in test [5] (setting [8]), -4%; in test [5] (at 50.0 µM), 90.7% (active); in test [6] (setting [7]), -29%; in test [6] (setting [8]), -19%; in test [6] (at 50.0 µM), 91.7% (active).

On to `CCCCCCCCCCCCCCCCCCOC(=O)C(N)Cc1ccccc1` (stereo not drawn), for which the growth inhibition was -1% in test [1] (setting [7]); -9% in test [1] (setting [8]); -7.3% in test [1] (at 50.0 µM); -2% in test [2] (setting [7]); -5% in test [2] (setting [8]); 10.1% in test [2] (at 50.0 µM). Besides, the growth inhibition in test [3] (setting [7]) was 0%; in test [3] (setting [8]) it was -6%; in test [3] (at 50.0 µM) it was 11.1%; in test [4] (setting [7]), -6%; in test [4] (setting [8]), -4%; in test [4] (at 50.0 µM), -7.75%. Moreover, the growth inhibition in test [5] (setting [7]) is -2%; in test [5] (setting [8]) it was -3%; in test [5] (at 50.0 µM) it was -5.85%; in test [6] (setting [7]) it was -3%; in test [6] (setting [8]) it was -8%; in test [6] (at 50.0 µM), 5.5%.
